Assay results taken from PubChem BioAssay AID588590 (National Center for Advancing Translational Sciences (NCATS), 2011).
Values joined by “and” are separate entries in the source; they are usually repeats but may differ in a detail not shown here. Equal entries are not always repeated. The whole screen tested about 390,000 compounds, of which about 4,000 (1%) were called active. Not shown: some 7% with an inconclusive outcome. Calls come from the whole dose curve; as a rule, active = well fitted inhibition curve with a large enough effect; inconclusive = small, poorly fitted or top-dose-only effect, or another doubt; inactive = no such curve, though single readings can be large or run the other way. Only a selection was taken, and actives are over-represented in it overall. A structure can be active in one record and inactive in another.

Biological target: DNA polymerase iota (Homo sapiens) (UniProt Q9UNA4)
Sequence (Q9UNA4 whole entry, looked up): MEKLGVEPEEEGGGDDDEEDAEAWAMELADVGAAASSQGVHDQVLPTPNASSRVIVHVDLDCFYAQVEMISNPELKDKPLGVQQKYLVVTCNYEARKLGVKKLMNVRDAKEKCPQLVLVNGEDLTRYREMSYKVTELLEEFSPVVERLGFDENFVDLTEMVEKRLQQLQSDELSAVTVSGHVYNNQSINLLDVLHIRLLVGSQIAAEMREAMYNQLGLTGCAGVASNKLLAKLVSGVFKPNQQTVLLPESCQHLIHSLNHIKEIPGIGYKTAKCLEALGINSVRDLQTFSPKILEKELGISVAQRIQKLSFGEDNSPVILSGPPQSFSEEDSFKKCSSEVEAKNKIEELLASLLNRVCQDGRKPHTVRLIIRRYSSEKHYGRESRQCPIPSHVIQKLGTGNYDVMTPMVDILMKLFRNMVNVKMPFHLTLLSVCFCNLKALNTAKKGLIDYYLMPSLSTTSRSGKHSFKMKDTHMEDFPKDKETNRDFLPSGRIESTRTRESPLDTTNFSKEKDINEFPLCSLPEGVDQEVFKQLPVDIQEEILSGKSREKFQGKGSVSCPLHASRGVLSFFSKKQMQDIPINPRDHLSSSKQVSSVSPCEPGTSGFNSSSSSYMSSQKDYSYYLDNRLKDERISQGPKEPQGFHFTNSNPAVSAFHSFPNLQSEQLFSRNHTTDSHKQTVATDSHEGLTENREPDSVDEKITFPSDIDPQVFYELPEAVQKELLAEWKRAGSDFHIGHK
Assay: qHTS for Inhibitors of Polymerase Iota
Conditions: Pol iota fluorescent replication assay, 10 min; series mostly up to 115 µM
Method in brief: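 Pol iota at 10 nM preincubated 15 min with compounds at room temperature; reaction started with fluorescent substrate, 50 nM final. Fluorescence read kinetically at 0 and 10 min; buffer-only wells as negative control.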
Potency is the fitted concentration of half-maximal effect.

Potency, inactive:
CCOc1ccc(S(=O)(=O)Nc2ccc3oc4c(c3c2)CC(C)CC4)cc1 (centres undefined)
CC(CCCc1ccccc1)NC(=O)c1nn(-c2ccc(Cl)cc2)nc1CO (centres undefined)
COC(=O)c1ccc(NC(=O)c2cccc3c2C(=O)N(C2CCCCC2)C3)cc1
CN(C)C1=C2C=CC=CC2/C(=C2/C=Cc3ccccc32)C=C1 (centres undefined)
CC1(C)C=Cc2c(ccc(C(=O)/C=C/c3ccccc3)c2O)O1
CC1C(=O)Nc2ccc(S(=O)(=O)N3CCN(c4ccccc4F)CC3)cc2NC1=O (centres undefined)
Cc1nn2c(=O)cc(COC(=O)CNC(=O)c3ccc(F)cc3)nc2s1
O=C1O/C(=C\c2ccc(O)cc2)C(O)=C1c1ccc(O)cc1
COc1cccc(CNC(=O)CSc2c3c(nc4cc(Cl)ccc24)CCCC3)c1
COC(=O)c1cnc(N2CCN(c3ccccc3OC)CC2)c2ccccc12
Cc1c(NC(=O)Nc2ccc(F)c(Cl)c2)c(=O)n(-c2ccccc2)n1C
Cc1ccc(CCNC(=O)C2CCN(c3nnc(-n4cccc4CNc4ccc(C)cc4)s3)CC2)cc1
CSc1ccccc1-c1nnc(NC(=O)c2ccc3c(c2)OCCO3)o1
Cc1cccc(N(C(=O)Cc2cccs2)C(C(=O)NCc2ccco2)c2ccncc2)c1 (centres undefined)
CCOc1ccc(CCNC(=O)c2csc3c2CCCCC3)cc1
O=C(c1cc2ccccc2s1)N1CCN(c2ccccn2)CC1
O=C(Cn1ncn2nc(-c3cccs3)cc2c1=O)NCc1cccc(Br)c1
O=C(O)CCCCCCCCc1cn(CN2C(=O)c3ccccc3C2=O)nn1
COc1ccc(NC(=O)C2CCN(c3ccc(Sc4ccc(C)cc4)nn3)CC2)c(OC)c1
CC(NC(=O)CCc1cn(Cc2ccccc2Cl)c2ccccc12)c1ccccc1 (centres undefined)
CCOc1ccccc1NC(=O)Cn1nnc(C(=O)Nc2ccc(C)c(C)c2)c1N
Cc1ccc(-n2ncc3c(=O)n(Cc4cccc(C(F)(F)F)c4)cnc32)cc1C
Cc1cccc(NC(=O)c2nnn(CC(=O)Nc3ccc(C(C)C)cc3)c2N)c1C
COc1ccccc1N1CCN(C(=O)C2Cc3ccccc3CN2C(=O)c2ccco2)CC1 (centres undefined)
COc1cc(OC)cc(-c2nc3nc(C)c(CCC(=O)Nc4ccc(C)cc4)c(C)n3n2)c1
COc1cc2nc(SCC(=O)Nc3ccccc3F)n3nc(-c4ccccc4)nc3c2cc1OC
CC1(C)CCc2cc(S(=O)(=O)N3CCN(c4nc(-c5cccs5)nc5ccccc45)CC3)ccc2O1
CC(=O)c1ccc[n+](C(C)CCC(C)[n+]2cccc(C(C)=O)c2)c1 (centres undefined)
COc1cc(O)c2c(=O)c3c(O)c(O)ccc3oc2c1OC
Cc1cccn2c(=O)c(/C=C(\C#N)S(=O)(=O)c3ccc(Cl)cc3)c(N3CCC(C(N)=O)CC3)nc12
CCOC(=O)c1cccc(NC(=O)C(Cc2ccccc2)NS(=O)(=O)c2cccc3nsnc23)c1 (centres undefined)
Cc1cccc(NC(=O)CSc2nc3c(oc4ccccc43)c(=O)n2-c2ccc(F)cc2)c1
CCOc1ccc(NC(=O)COc2ccc(C(=O)N3CCC(C(N)=O)CC3)cc2OC)cc1
COc1ccc(S(=O)(=O)Nc2cccc3cccnc23)c(N)c1
Cc1ccc2c(=O)c(C(=O)c3cccc(Cl)c3)cn(CC(=O)NCc3ccccc3)c2n1
O=C1CC(c2ccccc2)CC2=C1C(c1ccco1)n1nc(C(F)(F)F)nc1N2 (centres undefined)
COc1ccc(NC(=O)COc2ccc(C(=O)OCC(=O)N(C)C3CCS(=O)(=O)C3)cc2OC)cc1 (centres undefined)
COc1ccc(N=C2SC(C(=O)Nc3ccc(F)cc3)CC(=O)N2C)cc1 (centres undefined)
CCCCOc1ccc(C(=O)NO)cc1
O=C(Cn1c(=O)nc(-c2ccccc2)c2cc(Cl)ccc21)NCc1ccc(Cl)cc1
CCC(=O)N1CCc2cc(S(=O)(=O)NC(CC(C)C)C(=O)NCCc3cccc(C)c3)ccc21 (centres undefined)
CCOc1ccc(NC(=O)CCNC(=O)c2ccc(Br)cc2)cc1
COc1ccc(/C=C/C(=O)NC(=S)N2CCCC(C(N)=O)C2)cc1 (centres undefined)
CN(C)c1ccc(/C=N\Nc2ccc([N+](=O)[O-])cc2[N+](=O)[O-])cc1Cl
OC[C@H]1O[C@@H](n2cnc3c(N[C@H]4CC5CCC4C5)ncnc32)[C@H](O)[C@@H]1O (some centres undefined)
O=C(Nc1ccc(OC(F)(F)F)cc1)C1CCCN(S(=O)(=O)c2ccc(Br)s2)C1 (centres undefined)
Cc1ccc(-c2ccc(CCC(=O)O)n2-c2ccc(C(N)=O)cc2)cc1
CCC(=O)Nc1ccc(C(=O)NNC(=O)c2ccc(Cl)cc2)cc1
CCOc1cc(C(=O)O)ccc1OCCOc1ccccc1
COc1ccc(Nc2cc(C(=O)NCCCN(C)c3ccccc3)c3ccccc3n2)c(OC)c1
Cc1ccccc1C(=O)NCc1nc(-c2ccc(Cl)cc2)no1
Cc1ccc(NC(=O)c2cc(S(=O)(=O)NCCC3=CCCCC3)ccc2F)cc1C
Cc1nn(-c2nc(-c3ccccc3)cc(C(F)(F)F)n2)c(C)c1Cl

Potency, inactive and 89.1 µM (active):
O=c1c2c(-c3ccccc3)ccnc2[nH]n1-c1ccccc1

Potency, active:
O=c1[nH]n2c(=O)c3c([nH]c2c1N=Nc1ccccc1)CCC3 50.1 µM
O=C(O)c1ccc(/C=C2\SC(=S)N(NC(=O)c3ccc(Br)cc3)C2=O)cc1 22.4 µM
CCOC(=O)CC1C(=O)NCCN1c1nc2c(C)cccn2c(=O)c1/C=C1\SC(=S)N(C(C)CC)C1=O (centres undefined) 39.8 µM
CCOc1ccc(NC(=O)c2ccc(NC(=O)COC(=O)c3ccc(NC(=O)CC#N)cc3)cc2)cc1 8.91 µM
CC(C)C1N=C2c3ccccc3N=C(SCC(=O)c3ccc(O)c(O)c3)N2C1=O (centres undefined) 1.41 µM
O=C1Nc2ccc([N+](=O)[O-])cc2C1=Nc1cccc(CO)c1 7.94 µM
CC(Nc1ccc(-c2nc(-c3ccco3)no2)cc1[N+](=O)[O-])c1ccccc1 (centres undefined) 70.8 µM
Cc1ccnc(-n2sc3ccccc3c2=O)n1 25.1 µM
O=C(NCCc1ccco1)c1ccc(OCc2cn3ccccc3n2)cc1 44.7 µM
CS(=O)(=O)N(CC(=O)NCc1ccco1)c1ccc2c(c1)OCO2 70.8 µM
